Screen size: about 310,000 compounds; about 1,400 (0.45%) were called active. The sample holds actives, similar compounds and a random draw of the others, so the mix is not that of the screen.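 The calls were made as follows: active = B-score, a plate-corrected calcium signal, over three deviations above library mean, with baseline fluorescence within five deviations of library mean; inactive = the rest.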

This assay deals with Regulator of G-protein signaling 4 (Homo sapiens) (UniProt P49798). In words: RGS4 inhibitors, primary screen, cell-based, HEK293 M3R inducible RGS4, calcium flux (AID 463165).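 Also: RGS4 expression induced by doxycycline in cells with stable M3 receptor.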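 As to B-score: B-score is computed from the integrated fluorescence ratio over baseline after carbachol; higher B-score means a larger calcium signal and so more RGS4 inhibition.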 To be noted: Fluo-4 calcium flux, at 10 µM, triggered by carbachol at its EC20; active compounds read high. A general note: Calcium flux is commonly read through the fluorescence of an indicator in the cells.
Chain of Regulator of G-protein signaling 4 (Homo sapiens) (P49798 whole entry, looked up): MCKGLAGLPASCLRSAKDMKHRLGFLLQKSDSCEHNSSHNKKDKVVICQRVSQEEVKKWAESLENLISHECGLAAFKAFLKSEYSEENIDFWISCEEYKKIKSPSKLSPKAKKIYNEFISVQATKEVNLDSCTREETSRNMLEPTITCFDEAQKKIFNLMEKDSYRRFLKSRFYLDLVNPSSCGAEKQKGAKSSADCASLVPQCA
On to `COc1ccc(CN(C(=O)CSc2nnc(-c3ccc(OC)c(OC)c3)o2)c2ccc(F)cc2)cc1`, for which the B-score entry was “inactive”.

On to `Cc1c(NC(=O)c2coc(=O)c(Br)c2)c(=O)n(-c2ccccc2)n1C`, for which the B-score was 8.99 (active).

Consider `CCOC(=O)C1=C(CN2CCc3ccccc32)NC(=O)NC1c1ccc(Cl)cc1` (stereo unspecified), for which the B-score result was “inactive”.

On to `COc1ccc(Oc2cn[nH]c2-c2ccc(OC)cc2O)cc1`, for which the B-score entry was “inactive”.

Regarding `COc1ccc(C(=O)/C=C/c2cccnc2)c(OC)c1`, the B-score result is “inactive”.

For the compound `Cc1ccc(N(C(=O)c2ccc(S(=O)(=O)N(C)C)cc2)C2C=CS(=O)(=O)C2)cc1` (stereo unspecified), the B-score entry was “inactive”.

As to `O=c1c2cc([N+](=O)[O-])ccc2nc2n1CCC2`, the B-score result is “inactive”.

As for `O=C(Oc1c(-c2ccco2)oc2ccccc2c1=O)c1cccnc1`, the B-score entry was “inactive”.

Take `CCCN(CCc1ccccc1)C1CCc2c(O)cccc2C1` (stereo unspecified): the B-score entry is “inactive”.

As to `COc1cc(/C=N/O)cc(Br)c1OCc1cccc(Cl)c1`, the B-score result was “inactive”.

For `Cc1cccc(CN2CCN(Cc3cnn(-c4ccccc4F)c3)CC2CCO)n1` (stereo unspecified), the B-score entry is “inactive”.

Take `Cc1nn(-c2ccccc2)c2c1C(c1ccc(F)cc1)C(C#N)=C(N)O2` (stereo unspecified): the B-score result is “inactive”.

Consider `CC(C)c1nc(SCC(=O)Nc2cccc(C(=O)O)c2)c2c3c(sc2n1)CCCC3`, for which the B-score was 5.64 (active).

On to `CC(C)=N/N=C1/NC(=O)C(Cc2ccccc2)S1` (stereo unspecified), for which the B-score result is “inactive”.

Consider `Cc1ccc(S(=O)(=O)N(CC(=O)NN=C2CCN(C)CC2)c2ccc(F)cc2)cc1`, for which the B-score entry is “inactive”.

In the case of `CCS(=O)(=O)c1cc([N+](=O)[O-])c(Sc2ccccc2N)s1`, the B-score entry is “inactive”.

For `CCc1ccc(C2C(C#N)=C(N)N(N3CCOCC3)C3=C2C(=O)CC(C)(C)C3)s1` (stereo unspecified), the B-score is 4.85 (active).

Take `COc1ccc(C(F)(F)F)cc1N/C=C\c1nnnn1-c1ccc(C)cc1`: the B-score entry was “inactive”.

For `CCCCCCCNC(=O)C1(CC2CC(c3cccc(Br)c3)=NO2)CCN(C(=O)c2cc(OCC)c(OCC)c(OCC)c2)CC1` (stereo unspecified), the B-score result was “inactive”.

In the case of `O=C(NCc1cccs1)c1ccc(CS(=O)Cc2ccccc2Cl)o1` (stereo unspecified), the B-score entry was “inactive”.

Take `C=CCOc1cccc(C2NC(=O)c3ccccc3O2)c1` (stereo unspecified): the B-score result is “inactive”.

On to `Cc1cc(C)c2[nH]c(=O)c(C(c3nnnn3Cc3ccc4c(c3)OCO4)N3CCCC3)cc2c1` (stereo unspecified), for which the B-score entry was “inactive”.

Regarding `Cc1nnc(SCC(=O)N2CCOCC2)[nH]c1=O`, the B-score entry was “inactive”.

With `COc1ccc(N2CCN(C(c3cc4ccc(C)cc4[nH]c3=O)c3nnnn3C3CCCC3)CC2)cc1` (stereo unspecified), the B-score entry is “inactive”.

`CCOC(=O)CSc1nc(C)c(Oc2ccc(Cl)cc2Cl)c(=O)[nH]1`: the B-score entry is “inactive”.

Consider `O=C(/C=C/c1ccc(Cl)c([N+](=O)[O-])c1)c1ccc(O)cc1`, for which the B-score is 6.92 (active).

In the case of `Cc1ccc2nc(-c3ccc(NC(=O)CN(C)S(=O)(=O)c4ccccc4)cc3)sc2c1`, the B-score result is “inactive”.

As for `Cc1nccn1CC(=O)N/N=C/c1ccc(O)c(O)c1`, the B-score result was “inactive”.

On to `Cc1cccc(C(=O)NC(=S)N(C)C2CCCCC2)c1`, for which the B-score result was “inactive”.

`COc1ccc(-c2csc(Nc3ccc(O)cc3)n2)cc1`: the B-score is 8.75 (active).

For `CCOC(=O)c1ccc(NC(=O)Cc2cccs2)cc1`, the B-score entry is “inactive”.

In the case of `N#Cc1ccc(/C=C2\CCn3c2nc2cc(C(=O)O)ccc2c3=O)cc1`, the B-score entry was “inactive”.

For the compound `O=C(CN1CCN(S(=O)(=O)c2ccc3ccccc3c2)CC1)NC(=O)NC1CCCCC1`, the B-score entry is “inactive”.

With `c1ccc(CN=C2Nc3ccccc3CS2)nc1`, the B-score entry is “inactive”.

With `CCCCOC(=O)CNc1nnc(SCC(=O)OCC)[nH]c1=O`, the B-score was 26.4 (active).

As for `COC(=O)NNC(=O)C1CCC(C)CC1` (stereo unspecified), the B-score result is “inactive”.

With `Cc1nc(-c2ccccc2)sc1C(=O)/C=C/N(C)C`, the B-score entry is “inactive”.

`CCOc1cc2[nH]c(=S)n(Cc3ccc(C(=O)N4CCN(C)CC4)cc3)c(=O)c2cc1OCC`: the B-score result is “inactive”.

On to `COCCNC(=O)C(OC(=O)c1cccs1)c1ccc(F)cc1` (stereo unspecified), for which the B-score entry is “inactive”.

Turning to `CCC1(c2ccccc2)NC(=O)N(CC(=O)c2ccc3c(c2)OCO3)C1=O` (stereo unspecified), the B-score result is “inactive”.

Take `CCCCN(C(=O)/C=C/c1ccco1)c1c(N)n(CC(C)C)c(=O)[nH]c1=O`: the B-score result is “inactive”.

For the compound `c1ccc(C[C@H]2CNCCN2CCC23CC4CC(CC(C4)C2)C3)cc1`, the B-score is 6.17 (active).

Regarding `O=C(O)C1C2CC2CN1C(=O)c1ccc(Cl)cc1Cl` (stereo unspecified), the B-score result was “inactive”.

For the compound `COc1cccc(OC)c1C(=O)Nc1ccc(Cc2ccncc2)cc1`, the B-score result is “inactive”.

As for `COc1cc2c(cc1OC)C(C(C)C)=NC(C)(C)C2`, the B-score result is “inactive”.

`O=C(O)c1ccc2c(c1)C(=O)N(c1ccc(/C=C/C(=O)c3ccccc3)cc1)C2=O`: the B-score is 24.6 (active).

On to `COc1ccc(CNS(=O)(=O)c2ccc(-c3cnc(C4CC4)o3)cc2)cc1`, for which the B-score result is “inactive”.

As for `COc1ccc(OCc2cn3c(C)cc(C)nc3n2)cc1`, the B-score entry was “inactive”.

Take `Cc1c(NC(=O)c2cccnc2)c(=O)n(-c2ccccc2)n1C`: the B-score entry is “inactive”.

In the case of `Brc1ccc(-c2csc(N/N=C/c3cccnc3)n2)cc1`, the B-score was 7.99 (active).

For `COC(=O)c1cn(CC(=O)NCc2cccs2)c2ccccc12`, the B-score entry was “inactive”.

Regarding `COc1ccc(NC(=O)/C(Cl)=C(/Cl)S(=O)Cc2ccc(C)cc2)cn1` (stereo unspecified), the B-score is 5.83 (active).

For `CCN(CC)S(=O)(=O)c1ccc(N2CC(C(=O)NCc3cccnc3)CC2=O)cc1` (stereo unspecified), the B-score entry is “inactive”.

`Cc1ccccc1CN1CCC(C(=O)Nc2ccc(Oc3cccnc3)cc2)CC1`: the B-score entry is “inactive”.

Consider `COc1ccc2oc(C(=O)OCC(=O)N(CC(C)C)c3c(N)n(Cc4ccccc4)c(=O)[nH]c3=O)c(C)c2c1`, for which the B-score result was “inactive”.

`O=C(CSC1=NS(=O)(=O)c2cc(F)ccc2N1)Nc1ccccc1F`: the B-score result is “inactive”.

On to `Cc1ccc(CSCC2Nc3ccc(C(=O)N4CCN(c5ccc(F)cc5)CC4)cc3NC2=O)cc1` (stereo unspecified), for which the B-score entry is “inactive”.

Regarding `C1=C(N2CCOCC2)/C(=C/c2nc3ccccc3[nH]2)CC1`, the B-score is 5.95 (active).

With `O=C1NC(c2ccc(-c3ccccc3[N+](=O)[O-])o2)C(C(=O)c2ccc(Cl)cc2)C(O)(C(F)(F)F)N1` (stereo unspecified), the B-score is 8.35 (active).

On to `O=C(Nc1ccc(Cl)cc1)OCc1cc(-c2ccccc2)on1`, for which the B-score was 6.27 (active).

Regarding `Nc1nc(-c2ccccc2)cc(-c2ccccc2)n1`, the B-score entry was “inactive”.

With `CCCCNC(=O)N(O)C1N(/N=C/c2ccc(N(C)C)cc2)C(=S)SC1(C)C` (stereo unspecified), the B-score entry was “inactive”.

`CC(=O)Nc1ccc(S(=O)(=O)Nc2cccc(NC(=O)C(C)(C)C)c2)cc1`: the B-score result is “inactive”.

Regarding `O=S(=O)(Nc1ccc2[nH]ncc2c1)c1ccccc1Cl`, the B-score result was “inactive”.

As to `CC(=O)c1cccc(NC(=O)C2CCCN2S(=O)(=O)c2cccc3nsnc23)c1` (stereo unspecified), the B-score result is “inactive”.

Turning to `COc1ccc(-c2csc(Cc3nc(O)cs3)n2)cc1`, the B-score entry is “inactive”.

Turning to `CCc1nnc(NS(=O)(=O)c2ccc(N=Cc3c(C)[nH]n(-c4ccc(C)cc4)c3=O)cc2)s1`, the B-score was 5.86 (active).

In the case of `CCOC(=O)c1ccccc1NC(=O)COC(=O)CCC(=O)N1CCOCC1`, the B-score entry was “inactive”.

Regarding `COc1ccc(C(=O)/C=C/c2ccc(OC3CSC3)cc2)cc1`, the B-score result was “inactive”.

In the case of `O=C(O)C1C2C=CC(O2)C1C(=O)NCCc1cccc(Cl)c1` (stereo unspecified), the B-score entry was “inactive”.

`O=C(CN1C(=O)NC2(CCCCCC2)C1=O)NCc1cccs1`: the B-score result is “inactive”.

As to `CCCCN(CCCC)CC(O)Cn1c2ccccc2c(=O)c2ccccc21` (stereo unspecified), the B-score result is “inactive”.

Consider `CC(CC(=O)C1C(C)C=CCC1(C)C)NNC(N)=O` (stereo unspecified), for which the B-score result is “inactive”.

On to `Cc1nc(-c2ccccc2)sc1C(=O)/C=C/c1ccccc1`, for which the B-score is 11.9 (active).

For the compound `CN1C(=O)/C(=C\c2ccc(-c3ccccc3)o2)SC1=S`, the B-score entry is “inactive”.

For `Cc1cc(=O)oc2cc(OC(C)C(=O)Nc3ccc(N4CCOCC4)cc3)ccc12` (stereo unspecified), the B-score result was “inactive”.

For `C#CCOc1ccccc1/C=C1/C(=O)ON=C1C`, the B-score entry was “inactive”.

Consider `O=C(CSc1ncn[nH]1)N/N=C/c1ccc(F)cc1`, for which the B-score result was “inactive”.

Regarding `CCn1c(O)c2ccc(C(=O)N=NC(=O)c3cccnc3)cc2c1O`, the B-score result is “inactive”.

Regarding `O=C(/C=C/c1ccc(Cl)c([N+](=O)[O-])c1)c1cccnc1`, the B-score was 11 (active).

In the case of `COc1ccc(-c2cc(C(=O)N/N=C/c3cccnc3)c3ccccc3n2)c(OC)c1`, the B-score entry is “inactive”.

In the case of `CCOc1ccc(S(=O)(=O)Nc2nc3cc(OC)ccc3s2)cc1`, the B-score result is “inactive”.

In the case of `COc1ccc(-c2nc3c(s2)CCc2onc(-c4ccc(Br)cc4)c2-3)cc1`, the B-score entry was “inactive”.

As for `Cc1cc(N2CCOCC2)nc(-c2ccc(Br)cc2)n1`, the B-score entry was “inactive”.

Regarding `O=C(/C=C/c1ccc(N2CCOCC2)cc1)c1ccccc1`, the B-score result was “inactive”.

For the compound `O=C(O)c1cccc(S(=O)(=O)Nc2ccc(O)cc2Sc2nc3ccccc3s2)c1`, the B-score entry was “inactive”.

Regarding `CCOc1ccc(NC(=O)C/C(C)=N/NC(=O)Cc2cccs2)cc1`, the B-score is 7.41 (active).

For the compound `CC1=NN(c2ccc(Cl)c(C(=O)O)c2)C(=O)/C1=C/c1ccc(-c2ccccc2[N+](=O)[O-])o1`, the B-score entry is “inactive”.

On to `Oc1ccc(/C=N/Nc2ccc(C(F)(F)F)cn2)cc1O`, for which the B-score is 9.02 (active).

For the compound `Nc1ccccc1SC(C[N+](=O)[O-])c1ccccc1` (stereo unspecified), the B-score is 7 (active).

For the compound `CCOC(=O)c1c(NC(C)=O)sc2c(O)c(Br)ccc12`, the B-score result is “inactive”.

As for `Cc1ccc(C(=O)/C=C/c2c(C)nn(-c3ccccc3)c2Cl)cc1`, the B-score entry was “inactive”.

Regarding `[O-][n+]1ccc(OCc2ccccc2)cc1`, the B-score entry was “inactive”.

Turning to `CCOC(=O)c1ccc(NC(=O)c2cccnc2)cc1`, the B-score entry is “inactive”.

With `CN(C)c1ccc(/C=C/C(=O)c2ccc(C(C)(C)C)cc2)cc1[N+](=O)[O-]`, the B-score entry was “inactive”.

On to `Oc1ccc(-c2[nH]ncc2-c2nc3ccccc3s2)c(O)c1`, for which the B-score is 5.08 (active).

Turning to `Cc1ccccc1OC(=O)Cn1c(C(F)(F)F)nc2ccccc21`, the B-score result was “inactive”.

For the compound `COc1cc(/C=C2\SC(=O)NC2=O)ccc1OCc1ccc(Cl)nc1`, the B-score result was “inactive”.

With `Oc1ccc(Br)cc1C=Nc1ccc2[nH]ncc2c1`, the B-score result was “inactive”.

In the case of `Cc1cccc(-c2nnc(SCC(=O)O)n2Cc2ccccc2)c1`, the B-score entry was “inactive”.

On to `O=C1CCCN1CCCNC(=S)Nc1ccc(F)c(Cl)c1`, for which the B-score entry is “inactive”.

Consider `CCc1nnc(NS(=O)(=O)c2ccc(NC(=S)NC(=O)/C=C/c3cccs3)cc2)s1`, for which the B-score result was “inactive”.

Regarding `O=C(N/N=C/c1cc(Cl)cc([N+](=O)[O-])c1O)C(O)(c1ccccc1)c1ccccc1`, the B-score entry is “inactive”.

Turning to `O=c1[nH]c(N2CCOCC2)nc2ccccc12`, the B-score result was “inactive”.

As to `CCOC(=O)C1CCN(C(c2cc3cc(C)cc(C)c3[nH]c2=O)c2nnnn2C2CCCCC2)CC1` (stereo unspecified), the B-score was 6.12 (active).

`COc1cc(/C=C2/C(=O)ON=C2C)ccc1OCc1cccc(F)c1`: the B-score entry was “inactive”.

Source of the values: PubChem BioAssay AID463165 (Johns Hopkins Ion Channel Center, 2010).
